Hits are enriched below; roughly 4.8% of the tested compounds scored in any of these assays.
DRD3 antagonist = D3 dopamine receptor (human) antagonism. AID 652054. P35462. D3R cells, DiscoveRx beta-arrestin luminescence, antagonist mode; active compounds read low. max response, negative = inhibition, %. 360,000 tested, 2.5% active; in the data active = max response below about -50%; inconclusive = no clear call, values can overlap the other calls; note: % is set by controls: 0 for no effect and ±100 for the full control effect
Target sequence (P35462 whole entry, looked up): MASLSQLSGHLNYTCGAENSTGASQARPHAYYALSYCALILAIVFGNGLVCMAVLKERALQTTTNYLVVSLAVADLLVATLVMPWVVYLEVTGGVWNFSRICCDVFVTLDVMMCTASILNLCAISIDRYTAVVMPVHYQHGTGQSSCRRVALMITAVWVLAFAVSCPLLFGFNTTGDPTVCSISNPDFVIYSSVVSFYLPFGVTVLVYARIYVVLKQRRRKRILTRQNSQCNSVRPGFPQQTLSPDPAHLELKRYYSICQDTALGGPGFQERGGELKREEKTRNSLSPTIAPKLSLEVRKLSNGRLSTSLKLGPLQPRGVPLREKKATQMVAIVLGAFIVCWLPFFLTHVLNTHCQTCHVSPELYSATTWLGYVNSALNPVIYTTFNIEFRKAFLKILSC
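Cells plated overnight at 1500 cells/well, then exposed to library compounds with dopamine controls for 90 minutes at 37 degrees C. DiscoveRx reagent added for 30–60 minutes at room temperature; luminescence read, quantitative HTS format.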
ATXN viability = reduces viability in counter-screen for ATXN expression inhibitors. S2 cells (HEK-293 line with an ATXN2-luciferase reporter) viability, CellTiter-Fluor protease fluorescence, 24 h. Potency, µM (titrated, usually from 56.7 µM), actives largely listed as cytotoxic. 400,000 tested, 0.49% active; note: potency is the fitted concentration of half-maximal effect; nearly all actives have a fitted effect of over 40% in size
ATXN2 expr inh = reduces ATXN2 reporter expression in HEK-293 cells; AID 1745845; Potency, µM (series often up to 57 µM), inactives show at the highest dose activity change, negative = inhibition, hits mostly inhibitors; 360,000 tested, 0.72% active; HEK-293 ATXN2-luciferase reporter, luminescence, 24 h; note: potency is the fitted concentration of half-maximal effect; % is set by controls: 0 for no effect and ±100 for the full control effect; nearly all actives have a fitted effect of over 55% in size
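qHTS (up to 57 uM final) was run with 24 h compound exposure of reporter cells at 37 °C. Each well was multiplexed: SteadyGlo luminescence measured ATXN2-luciferase expression after a fluorogenic Gly-Phe-AFC viability readout (25 uM final).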
HepG2 tox = counter-screen for TGF-b inhibitors: cytotoxicity in HepG2 cells. HepG2 CAGA-GFP viability, ATP luminescence, 18 h. Potency, µM (doses to about 46.1 µM), without a hit: top-dose activity change, negative = cytotoxicity, actives largely listed as cytotoxic. 410,000 tested, 0.76% active; note: potency is the fitted concentration of half-maximal effect
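CellTiter-Glo luminescence gave cytotoxicity after 18 hours at 37 degrees C. The cells were HepG2 CAGA-GFP in 1% FBS DMEM, stimulated with 500 pg/mL TGF-beta after compound addition. %Activity was normalised to no-cell wells (complete cell-killing) and DMSO (no toxicity), and curves were fitted and classified.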
DRD3 agonist = agonists of human D3 dopamine receptor; P35462; D3R DiscoveRx beta-arrestin cells, luminescence, 90 min; max activation, %; 410,000 tested, 0.58% active; AID 652048; in the data active = max activation above about 30%; note: 0% is about no effect
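Agonist mode: compounds and dopamine controls were applied to plated cells for 90 min at 37 degrees C after an overnight attachment at 1500 cells/well. Luminescent read-out followed 30 - 60 minutes at room temperature with DiscoveRx detection reagent.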
TGFb inhibitor = TGF-b pathway inhibition | HepG2 CAGA-GFP TGF-b/SMAD3 reporter, GFP fluorescence, 18 h; TGF-beta stimulated, 500 pg/mL final | Potency, µM (titrated, usually from 46.1 µM), for inactives: at the top dose activity, negative = inhibition, usual class: inhibitors | 410,000 tested, 1.2% active | AID 588855; note: potency is the fitted concentration of half-maximal effect; % is set by controls: 0 for no effect and ±100 for the full control effect; nearly all actives have a fitted effect of over 65% in size
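First, reporter cells (HEPG2 CAGA-GFP) rested 2 h at 37 degrees C. Next, compounds were pinned in and TGF-beta added to 500 pg/mL final. After 18 h, GFP was imaged per cell and summed per well.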
Starred values were filed as active, the others as inactive; i = inactive; u = inconclusive; x = no result given; ! = a repeat was not active; [ ] = another dose, or the depositor's remark. Unless noted, calls come from the whole dose curve; as a rule, active = well fitted curve in the direction sought with a large enough effect; inconclusive = small, poorly fitted or top-dose-only effect, or another doubt; inactive = no such curve, though single readings can be large; an effect the other way counts as inactive or inconclusive.

SMILES	DRD3 antagonist	ATXN viability	ATXN2 expr inh	HepG2 tox	DRD3 agonist	TGFb inhibitor
Cc1cccc(NC(=O)NCCN2CCN(c3ccccc3)CC2)c1C	-71*	i	-11%	-49%	8	7%
COc1ccc(-c2ccc(CCC(=O)O)n2CC(=O)Nc2cccc(C(F)(F)F)c2)cc1	x	i	-22%	-9%	7	-7%
COc1cc(OC)cc(-c2ccc3ncc4ccc(=O)n(-c5ccc(N6CCNCC6)c(C(F)(F)F)c5)c4c3c2)c1	x	x	19µM*	x	x	x
COc1ccc(N2CCN(c3oc(/C=C/c4ccccc4OC)nc3C#N)CC2)cc1	x	x	x	-1%	-14	x
CN1CCCN(C2C3CC4CC(C3)CC2C4)CC1 (stereo unspecified)	-92*	i	-7%	3%	-4	-5%
COc1ccc(NC(=O)c2ccc3c(c2)CCN3S(C)(=O)=O)cc1	-2	i	x	-12%	5	-5%
Cc1nn(Cc2ccc([N+](=O)[O-])cc2)c(=O)n1-c1c(F)cccc1F	-61*	i	-4%	-12%	1	-2%
CCc1ccc(N2C=C(C(=O)OC)C(c3ccc(OC)cc3)C(C#N)=C2N)cc1 (stereo unspecified)	-11	x	x	x	-1	x
Cc1cc(OCc2cc(C(=O)NC(C)c3c(C)nn(C)c3C)no2)cc(C)c1Cl (stereo unspecified)	-2	i	u	-32%	0	11µM*
O=C(CN1C(=O)C2CCCCC2C1=O)Nc1ccccc1C(=O)O (stereo unspecified)	3	i	-18%	28%	-6	-8%
COc1ccc2c(COC(=O)c3cccc(S(=O)(=O)NCC(C)C)c3)cc(=O)oc2c1	46	i	-6%	11%	32*	2%
C=CC[C@@H](CC(=O)N(CCO)Cc1ccccc1)C(=O)N[C@H](COC(=O)[C@@H](CC=C)CC(=O)OC(C)(C)C)c1ccccc1	-13	x	u	-29%	2	u
Cn1nnnc1SCC(=O)NCCc1ccc(Cl)cc1	u	i	-1%	16µM*	-4	-13%
O=C(Nc1ccc(Cl)cc1)Nc1ccc(Cl)c(C(F)(F)F)c1	x	16µM*!	u	x	1	x
COc1ccc(S(=O)(=O)Nc2ccc3c(c2)CCC3)cc1	7	i	-18%	-31%	2	11µM*
CCC1CN(Cc2cn[nH]c2-c2ccc(F)cc2)Cc2cc(OC)ccc2O1 (stereo unspecified)	x	i	x	x	x	x
COc1ccc(C(=O)c2sc(Nc3ccccc3)c(C(=O)Nc3ccc(OC)c(OC)c3)c2N)cc1	u	i	-11%	-27%	-5	-24%
COc1ccc(C(NC(=O)C2CCN(CCCc3ccccc3)CC2)c2ccccn2)cc1 (stereo unspecified)	-22	i	9%	-2%	6	-5%
c1ccc(N2CCN(c3ncnc4c3nc3n4CCCCC3)CC2)cc1	x	i	u	-20%	16	0%
O=C(CCN1CCN(C/C=C/c2ccccc2)CC1)Nc1ccccc1	-58*	i	6%	-4%	4	42%
COc1cccc(N(C(=O)c2ccco2)c2nc(-c3sc(NC(=O)c4ccco4)nc3C)cs2)c1	77	u	-20%	-25%	32*	u
COC1=C(OC)C(=O)C(Sc2ccc3ccccc3c2)=CC1=O	-62*	x	u	-61%	-28	u
Cc1c(Cl)cccc1-n1ncc(C(=O)N2CCOCC2)c1C1CCN(C(=O)OC(C)(C)C)CC1	x	i	1%	1%	10	0%
O=S(=O)(c1ccc(OCC(O)CN2CCN(c3ccccc3O)CC2)cc1)N1CCOCC1 (stereo unspecified)	-25	i	-26%	-16%	19	-26%
CN(C)c1ccc(/C=C2\C=Cc3ccccc32)cc1Cl	x	x	x	-4%	x	5%
SMILES	DRD3 antagonist	ATXN viability	ATXN2 expr inh	HepG2 tox	DRD3 agonist	TGFb inhibitor
CC(C)[C@H]1c2ccc(F)cc2CC[C@@]1(CCN(C)CCCc1nc2ccccc2[nH]1)OC(=O)C1CC1	x	x	x	-109%	x	11µM*
Clc1ccc[n+](CCCCC[n+]2cccc(Cl)c2)c1	x	x	x	-17%	x	-19%
CC(=O)c1cccc(-c2ccnc3c2CC(C(=O)NCc2ccco2)O3)c1 (stereo unspecified)	-70*	u	-11%	-31%	-21	9%
COc1ccc(C)cc1NC(=O)CN1C(=O)CCc2cc(S(=O)(=O)N3CCOCC3)ccc21	x	i	14%	6%	3	-27%
COc1ccc(N2CCN(C(=O)C3CCN(S(=O)(=O)c4cccc5nonc45)CC3)CC2)cc1	x	i	-3%	-4%	8	-20%
COc1cc(NC(=O)c2ccccn2)cc(OC)c1OC	-3	i	x	6%	0	5%
NC(=O)CC(NC(=O)c1ccc(Br)cc1)c1ccc(N2CCN(c3ccccc3)CC2)c([N+](=O)[O-])c1 (stereo unspecified)	14	i	-14%	-17%	12	u
CCOC(=O)c1c(-c2ccccc2)csc1NC(=O)c1nc(S(=O)(=O)CC)ncc1Cl	x	x	x	-35%	-19	u
COc1ccc(C(C[N+](=O)[O-])C2(c3ccc(OC)c(OC)c3)C(=O)c3ccccc3C2=O)cc1 (stereo unspecified)	-82*	i	2%	18µM*	-19	u
Cc1ccc(C(=O)NCC(c2ccco2)N2CCCCC2)s1 (stereo unspecified)	u	i	x	-2%	-8	-4%
COc1ccc(C(CC(=O)NCc2ccccc2)N2Cc3ccccc3C2=O)cc1 (stereo unspecified)	x	x	x	-15%	-19	-8%
CC(C)C[C@@H](N)[C@H](O)C(=O)N[C@H](C(=O)N[C@H](C(=O)N[C@@H](CC(=O)O)C(=O)O)C(C)C)C(C)C	x	x	-11%	x	x	x
CC1(C)Cc2c(sc(NC(=O)c3ccc(C(=O)c4ccccc4)cc3)c2C(N)=O)C(C)(C)N1	-50*	u	25µM*	18µM*	-11	u
FCCCOc1ccc(CN2CCN(c3ccccc3F)CC2)cc1	-60*	i	-7%	-1%	-3	1%
O=[N+]([O-])c1ccc(Sc2ccncn2)c([N+](=O)[O-])c1	u	x	x	10µM*	-4	11µM*
O=C(CCc1nnc(-c2ccc(-c3ccccc3)cc2)o1)N1CCCCC1	31	i	-31%	-24%	32*	-14%
CCC(CO)Oc1cc(NC(=O)c2ccc([N+](=O)[O-])cc2)c2ncn(C(C)C)c2c1 (stereo unspecified)	-61*	i	-1%	-7%	2	-11%
Cc1ccc(C)c(N2CCN(C(=O)C3CCN(c4nc(-c5ccc(C(C)C)cc5)no4)CC3)CC2)c1	x	x	x	-25%	4	-32%
CCCc1nc2c(s1)CCc1onc(-c3cccc([N+](=O)[O-])c3)c1-2	49	i	7%	2%	34*	5%
Cc1oc2c(C)c3oc(=O)c(CC(=O)N4CCCCC4)c(C)c3cc2c1C	x	x	x	-1%	7	-16%
CCN1C(=O)c2ccccc2Sc2ccc(C(=O)NCCC(C)C)cc21	-12	i	-2%	-7%	-12	0%
O=C(c1ccc([N+](=O)[O-])s1)N1CCN(c2cccc(Cl)c2)CC1	-2	u	-25%	-98%	-20	11µM*
CC(=O)c1ccc(CCCCc2ccc(C(C)=O)cc2)cc1	6	i	-13%	-7%	2	3%
